Columns and labels:
Assay in all cases: PBM binding z-score (relative to random genomic background probes); higher = stronger binding; sequences stand for … in GC…GCGATTGACAGCGTAGAATGAAGG
[1] = test system: FXR:RXRa (NR concentration 270 nM, RXRa partner concentration 90 nM)
Procedure, shortened: (§1)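 Random background probes are the reference for binding z-scores. These scores derive from regression-normalized fluorescence on custom Agilent 4×180K protein-binding microarrays incubated 1 h with ligand-free nuclear receptor dimers. Binding was detected with antibodies against each partner (one per run).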

[2] = test system: LXRa:RXRa (NR concentration 270 nM, RXRa partner concentration 90 nM)
Procedure, shortened: as §1

[3] = test system: LXRa homodimer (NR concentration 270 nM)
Procedure, shortened: as §1

[4] = test system: LXRb:RXRa (NR concentration 270 nM, RXRa partner concentration 90 nM)
Procedure, shortened: as §1

[5] = test system: LXRb homodimer (NR concentration 270 nM)
Procedure, shortened: as §1

[6] = test system: PPARa:RXRa (NR concentration 270 nM, RXRa partner concentration 90 nM)
Procedure, shortened: as §1

[7] = test system: PPARg:RXRa (NR concentration 180 nM, RXRa partner concentration 90 nM)
Procedure, shortened: as §1

[8] = test system: PPARg:RXRa 270nM:90nM, anti-RXR (NR concentration 270 nM, RXRa partner concentration 90 nM)
Procedure, shortened: as §1

[9] = test system: PPARg:RXRa 30nM:10nM, anti-RXR (NR concentration 30 nM, RXRa partner concentration 10 nM)
Procedure, shortened: as §1

[10] = test system: PPARg:RXRa 90nM:30nM, anti-RXR (NR concentration 90 nM, RXRa partner concentration 30 nM)
Procedure, shortened: as §1

Row | Sequence | PBM binding z-score [1] | PBM binding z-score [2] | PBM binding z-score [3] | PBM binding z-score [4] | PBM binding z-score [5] | PBM binding z-score [6] | PBM binding z-score [7] | PBM binding z-score [8] | PBM binding z-score [9] | PBM binding z-score [10]
1 | CCGACTGGGGCAGAAAGGTTACCATGCCATCCGG | 0.204 | 0.517 | -0.401 | 0.479 | -1.31 | 2.23 | 1.6 | 2.65 | 0.457 | 1.82
2 | GCAGACAAGTGAAACGCAGGTAACTCAGGGTGGC | -0.375 | -0.79 | -0.665 | -0.901 | -1.26 | -0.28 | 0.44 | -0.661 | -0.558 | -0.468
3 | TCTAGTTGCTCACGGAGGTCACACACGACGGGTA | 2.59 | 3.1 | 1.86 | 3.22 | 0.53 | 3.62 | 1.55 | 2.79 | 3.16 | 2.76
4 | TGTCAAAGTACAAAGGTAACGTAAGTATCCACAC | 0.237 | 0.465 | -0.185 | 0.542 | -0.294 | 1.67 | 3.64 | 4.32 | 1.97 | 3.96
5 | CTCGAAAGGTCGGATGAGGTGAGTATACGGATAA | 2.61 | 2.09 | 0.0368 | 1.69 | -0.334 | 3.17 | 1.02 | 1.66 | 0.432 | 0.958
6 | TCTAGCAGGCCAGGGGGTCACTCAAGAGGTACGG | 3.31 | 3.16 | 0.394 | 5.14 | 4.6 | 4.64 | 2.95 | 4.66 | 3.29 | 4.43
7 | ACTATTAGTGGAGACGAGGGCAACCGATAGGTTG | 0.0192 | -0.21 | -0.488 | -0.347 | -0.31 | -0.00529 | 0.674 | 0.335 | -0.0792 | 0.232
8 | CGAACTAGCTCATCCAGGACAGTGAATACATTGA | -0.123 | -0.399 | 0.0441 | -0.293 | -0.166 | -0.4 | 0.522 | -0.572 | 0.105 | 0.154
9 | TCGAGTAGGTTAGAGGCATTCAGAATGGCGTCGA | 0.0736 | -0.18 | -0.53 | -0.336 | -1.72 | 0.422 | 1.22 | 2.66 | 1.4 | 2.27
10 | TCTTGTAGATCAGCAGGTTAAAAAAGCTGGCCAA | 0.198 | 0.216 | -0.0606 | 0.293 | -0.538 | 0.844 | -0.455 | 1.44 | 2.6 | 1.94
11 | AGAAAGAGGTTAAGATCAGGGAAACAGAATACAT | 2.5 | 2.43 | 0.396 | 2.31 | 0.766 | 3.66 | 2.06 | 1.89 | 1.05 | 1.34
12 | CCTAGCAGGCGAATCTGGGTCACTCAAGGCTTGA | 0.211 | 0.262 | -0.449 | 0.236 | -0.934 | 3.11 | 2.47 | 2.62 | -0.139 | 1.64
13 | CCGACTGGGGCACAAGGTTACCATAAGCCAGCCC | 0.122 | 1.73 | -0.433 | 0.74 | -1.16 | 2.2 | 2.92 | 3.16 | 0.724 | 2.49
14 | CCGATTGGGGCAAAGGTTACCATACTCAGTACGA | 1.84 | 1.62 | -0.0955 | 2.33 | -0.878 | 4.89 | 8.96 | 8.43 | 7.85 | 8.46
15 | ATATGTAGGTTATCGGGTCCTTCAGTTTGCGCAT | 0.663 | 0.859 | 0.528 | 0.856 | 0.389 | 3.24 | 5.01 | 4.43 | 1.77 | 3.45
16 | AGTCAAAGTTCAGGACGAGGCAACGTAAAGCACG | 3.7 | 3.55 | 1.2 | 1.5 | -0.0334 | 3.22 | 4.51 | 4.56 | 1.57 | 3.42
17 | CCTCGGAGGACAACAGGAGGTCAGAGTTGCCAGA | 1.11 | 2.05 | 2.59 | 1.57 | -0.486 | 2.02 | 0.634 | 0.674 | -0.404 | 0.264
18 | TTTTGTAGATCAATAGAGGTTAAGAAAGTGCGCT | 0.883 | 3.94 | 1.12 | 1.9 | 0.26 | 2.02 | 0.38 | 1.37 | 1.13 | 1.41
19 | TTACTAAGGTGAAGGTCGTTGATCCCTCTGTAGA | 3.06 | 2.12 | 0.0636 | 2.08 | -0.257 | 3.76 | 5.8 | 6.91 | 5.91 | 7.51
20 | TGAACGAGGTTAAAGATCAGGGAACGTGGCGTCG | 2.87 | 2.22 | -0.236 | 1.57 | -0.0519 | 4.05 | 5.17 | 5.68 | 4.28 | 6
21 | TCTATTAGTTGATTAAGGCAACCGAAACAGCGGA | 0.785 | 0.541 | 0.0619 | 0.645 | 0.994 | 0.614 | 0.172 | 2.06 | 3.75 | 2.99
22 | CCAACTAGGTCAAGAGGTCAAAGTCCGCTTCCCG | 6.96 | 6.55 | 6.26 | 5.47 | 1.76 | 6.42 | 9.41 | 7.99 | 6.27 | 8.1

Row | Sequence | PBM binding z-score [1] | PBM binding z-score [2] | PBM binding z-score [3] | PBM binding z-score [4] | PBM binding z-score [5] | PBM binding z-score [6] | PBM binding z-score [7] | PBM binding z-score [8] | PBM binding z-score [9] | PBM binding z-score [10]
23 | CATCCAAGGTCAAGGTCAGTGAAAGAGACTCGAA | 7.77 | 6.14 | 2.48 | 5.1 | 2.11 | 6.02 | 7.17 | 6.56 | 3.3 | 5.45
24 | GGAAAGAGGGCAAAGTTGATAGCATCTGTCGACG | 2.04 | 1.94 | 0.254 | 1.64 | 0.832 | 4.24 | 6.06 | 6.9 | 5.92 | 7.29
25 | CGACCTAGGTCAGAACAGGACAGTGAAGGATGAT | 2.95 | 1.5 | 0.143 | 1.08 | -0.535 | 2.08 | 1.55 | 1.2 | -0.0187 | 0.682
26 | CGAACCAGGGCATGAGTTGATAGCAAATGCCGAT | -0.0641 | -0.00251 | -0.295 | -0.304 | -1.08 | 0.552 | 1.15 | 1.2 | -0.166 | 0.593
27 | CCTACTCGGCCATTCAGAGGTCATTGATCATATG | 3.34 | 4.79 | 7.45 | 4.25 | 1.6 | 3.7 | 1.05 | 1.96 | 0.587 | 1.31
28 | CTTAGCAGGCCAATCTGGGTCACTCAAGGCTTGA | 0.29 | 1.18 | -0.362 | 0.386 | -0.93 | 3.08 | 2.4 | 2.51 | -0.0201 | 1.43
29 | TCTGGTAGATCAGCAGGTTAAGAAAGCTGGCCAA | -0.0813 | -0.0843 | -0.0573 | 0.308 | -1.12 | 0.507 | -0.637 | 1.06 | 1.81 | 1.12
30 | CAAACTAGGTTACGAAAGGTCAAAGTCGAATGAC | 5.93 | 8.59 | 8.28 | 7.69 | 2.88 | 6.1 | 8.03 | 7.02 | 4.81 | 6.47
31 | CCGACTGGGGCAAAGGTTACCATACTCAGTACGA | 1.57 | 1.66 | 0.0551 | 2.1 | -0.895 | 5.49 | 11.2 | 9.84 | 8.71 | 11.5
32 | AGTATGAGGTTAAGATCAGGGAAACAGAATACAT | 1.71 | 2.36 | 0.00803 | 1.84 | 0.314 | 3.08 | 1.76 | 1.45 | 0.773 | 1.12
33 | AGTCGAAGTTCACTAGGTAACGTAAGATTCAGCT | 1.2 | 1.74 | 0.29 | 1.03 | -0.107 | 2.81 | 3.18 | 3.43 | 0.891 | 2.44
34 | TCTTGTAGATCAAGCAGGTTAACAAAGCCTGAGT | 0.489 | 0.545 | 0.00608 | 0.81 | -0.426 | 0.99 | -0.0763 | 1.23 | 2.44 | 2.04
35 | CGTCAAAGTTCAAGTAAGGTAACGTAAAGCACGC | 6.99 | 6.43 | 4.16 | 4.1 | 1.85 | 5.15 | 5.02 | 5.63 | 2.56 | 4.25
36 | ACAGACTGGTGATGAAGGTAACTCAGGCTATCAT | -0.533 | -0.452 | -0.433 | -0.663 | -0.582 | -0.594 | 0.512 | 0.104 | -0.179 | -0.158
37 | CCGACTGGAGCAAGGTTACCATAACGCACAGCCA | -0.0203 | 0.559 | 0.116 | 0.511 | -0.797 | 1.01 | 1.3 | 1.66 | 0.181 | 0.892
38 | CAAACTAGGACAAGGTCAAAGTCGGTTTGTGCCA | 4.54 | 4.18 | 2.08 | 3.48 | 0.526 | 5.05 | 5.5 | 5.41 | 3.12 | 4.9
39 | CAGCCTAGGTCGGGGCCAGTATAGGAGGAACGTT | -0.375 | -0.409 | -0.6 | -0.47 | -1.25 | -0.00359 | -0.199 | -0.885 | -1.38 | -0.981
40 | AGAATGAGGTTATACGAAGATCAGGGAAGAAAGT | 2.26 | 1.67 | -0.199 | 1.54 | -0.139 | 3.25 | 1.68 | 1.8 | 0.749 | 1.51
41 | CCTACTGGGGCATTCAGAGGTCATTGATCATATG | 3.08 | 4.37 | 6.25 | 3.91 | 0.359 | 4.07 | 3.34 | 4.13 | 1.23 | 3.12
42 | CCTTACGGGTCACTAACAGGTTATAGCATTTGGA | 4.73 | 4.24 | 0.54 | 3.4 | 0.319 | 4.89 | 3.61 | 3.78 | 1.37 | 2.83
43 | ACAGACACGTGAGTGAAGGTAACTCAGCTGGACG | -0.234 | -0.154 | -0.292 | -0.456 | -0.355 | -0.342 | 0.663 | -0.357 | -0.193 | -0.63
44 | CAGCCTACGTCAGGGCCAGTATAGGAGGAACGTT | -0.299 | -0.664 | -0.318 | -0.547 | -1.11 | -0.518 | 0.171 | -0.999 | -0.483 | -0.832
